# Source: PMC10313818
# Assays:
# Test in all cases: cross-linking mass spectrometry
# Conditions in all cases: not determined
# SDHA = SDHA (UniProt P31040)
# ATP5PF = ATP5PF (UniProt P18859)
# GUF1 = GUF1 (UniProt Q8N442)
# COQ3 = COQ3 (UniProt Q9NZJ6)
# TUFM = TUFM (UniProt P49411)
# OGDH = OGDH (UniProt Q02218)
# SLC25A19 = SLC25A19 (UniProt Q9HC21)
# ALDH3A2 = ALDH3A2 (UniProt P51648)
# SPRYD4 = SPRYD4 (UniProt Q8WW59)
# PHB2 = PHB2 (UniProt Q99623)
# NOCT = NOCT (UniProt Q9UK39)
# PRDX6 = PRDX6 (UniProt P30041)
# SIRT3 = SIRT3 (UniProt Q9NTG7)
# APOO = APOO (UniProt Q9BUR5)
# MTRF1L = MTRF1L (UniProt Q9UGC7)
# PDSS1 = PDSS1 (UniProt Q5T2R2)
# RMND1 = RMND1 (UniProt Q9NWS8)
# PMPCA = PMPCA (UniProt Q10713)
# ACACA = ACACA (UniProt Q13085)
# COX7C = COX7C (UniProt P15954)
# HSDL2 = HSDL2 (UniProt Q6YN16)
# IDH3G = IDH3G (UniProt P51553)
# OGDHL = OGDHL (UniProt Q9ULD0)
# TBRG4 = TBRG4 (UniProt Q969Z0)
# HADHA = HADHA (UniProt P40939)
# SAMM50 = SAMM50 (UniProt Q9Y512)
# ADCK1 = ADCK1 (UniProt Q86TW2)
# Chain of GUF1, Q8N442 (Q8N442 whole entry): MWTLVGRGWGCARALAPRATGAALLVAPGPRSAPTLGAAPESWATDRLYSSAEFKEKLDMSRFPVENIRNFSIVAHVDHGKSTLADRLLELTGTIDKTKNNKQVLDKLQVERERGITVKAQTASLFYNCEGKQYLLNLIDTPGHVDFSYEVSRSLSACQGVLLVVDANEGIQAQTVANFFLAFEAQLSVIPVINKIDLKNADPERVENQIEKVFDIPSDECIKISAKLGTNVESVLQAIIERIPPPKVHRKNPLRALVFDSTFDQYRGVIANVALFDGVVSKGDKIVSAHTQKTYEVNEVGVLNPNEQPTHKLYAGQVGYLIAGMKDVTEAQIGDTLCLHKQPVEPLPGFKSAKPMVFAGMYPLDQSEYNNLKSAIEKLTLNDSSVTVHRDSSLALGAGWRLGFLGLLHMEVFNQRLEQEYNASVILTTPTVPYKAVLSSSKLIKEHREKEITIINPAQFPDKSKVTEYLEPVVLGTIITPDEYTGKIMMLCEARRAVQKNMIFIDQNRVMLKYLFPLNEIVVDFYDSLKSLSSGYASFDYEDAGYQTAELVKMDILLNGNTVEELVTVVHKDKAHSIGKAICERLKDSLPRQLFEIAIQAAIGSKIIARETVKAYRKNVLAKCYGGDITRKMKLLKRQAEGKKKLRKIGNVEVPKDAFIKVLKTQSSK
# Chain of GUF1 (Q8N442 whole entry): as above
# Chain of BPHL, Q86WA6 (Q86WA6 whole entry): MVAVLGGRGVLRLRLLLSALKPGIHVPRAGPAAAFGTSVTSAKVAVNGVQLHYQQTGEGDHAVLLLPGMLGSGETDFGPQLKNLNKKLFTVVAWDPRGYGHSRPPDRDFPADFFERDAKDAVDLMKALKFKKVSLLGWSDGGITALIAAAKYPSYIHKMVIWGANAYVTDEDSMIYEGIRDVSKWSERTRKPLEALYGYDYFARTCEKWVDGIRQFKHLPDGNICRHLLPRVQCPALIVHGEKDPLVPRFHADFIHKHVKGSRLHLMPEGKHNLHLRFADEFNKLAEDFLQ
# Chain of MACROD1, Q9BQ69 (Q9BQ69 whole entry): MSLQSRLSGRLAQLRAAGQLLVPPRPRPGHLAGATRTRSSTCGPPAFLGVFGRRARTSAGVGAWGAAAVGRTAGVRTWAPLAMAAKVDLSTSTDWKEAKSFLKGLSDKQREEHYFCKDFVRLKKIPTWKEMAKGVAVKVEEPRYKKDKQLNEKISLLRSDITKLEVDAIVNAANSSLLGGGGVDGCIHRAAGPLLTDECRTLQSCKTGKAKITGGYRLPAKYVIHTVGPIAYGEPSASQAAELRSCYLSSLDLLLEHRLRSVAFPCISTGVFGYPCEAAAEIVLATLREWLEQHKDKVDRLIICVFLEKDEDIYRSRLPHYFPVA
# Chain of TBRG4 (Q969Z0 whole entry): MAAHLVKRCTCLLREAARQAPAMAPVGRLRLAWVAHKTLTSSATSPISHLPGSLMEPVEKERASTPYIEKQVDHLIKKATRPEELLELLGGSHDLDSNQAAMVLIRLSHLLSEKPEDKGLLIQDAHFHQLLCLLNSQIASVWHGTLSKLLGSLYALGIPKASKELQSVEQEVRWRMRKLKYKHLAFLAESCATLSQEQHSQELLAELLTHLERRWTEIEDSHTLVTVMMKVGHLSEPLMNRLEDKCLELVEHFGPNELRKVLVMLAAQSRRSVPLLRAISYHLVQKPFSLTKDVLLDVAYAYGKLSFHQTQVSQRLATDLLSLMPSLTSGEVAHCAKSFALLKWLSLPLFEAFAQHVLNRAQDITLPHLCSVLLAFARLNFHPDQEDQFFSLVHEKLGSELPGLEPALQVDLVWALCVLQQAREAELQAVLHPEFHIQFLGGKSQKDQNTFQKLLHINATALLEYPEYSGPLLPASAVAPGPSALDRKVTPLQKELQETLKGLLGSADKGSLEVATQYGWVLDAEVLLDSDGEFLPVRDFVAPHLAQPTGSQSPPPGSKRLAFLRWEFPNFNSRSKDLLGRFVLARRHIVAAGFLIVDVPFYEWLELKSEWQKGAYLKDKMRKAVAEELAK
# Chain of NDUFC1, O43677 (O43677 whole entry): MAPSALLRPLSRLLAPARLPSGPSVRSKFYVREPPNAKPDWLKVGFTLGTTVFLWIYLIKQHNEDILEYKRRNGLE
# Chain of TOMM20, Q15388 (Q15388 whole entry): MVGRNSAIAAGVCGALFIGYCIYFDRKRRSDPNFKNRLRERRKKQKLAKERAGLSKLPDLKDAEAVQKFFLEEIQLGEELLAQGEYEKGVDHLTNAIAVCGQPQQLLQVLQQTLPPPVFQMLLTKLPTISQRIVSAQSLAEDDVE
# Chain of IDH3G (P51553 whole entry): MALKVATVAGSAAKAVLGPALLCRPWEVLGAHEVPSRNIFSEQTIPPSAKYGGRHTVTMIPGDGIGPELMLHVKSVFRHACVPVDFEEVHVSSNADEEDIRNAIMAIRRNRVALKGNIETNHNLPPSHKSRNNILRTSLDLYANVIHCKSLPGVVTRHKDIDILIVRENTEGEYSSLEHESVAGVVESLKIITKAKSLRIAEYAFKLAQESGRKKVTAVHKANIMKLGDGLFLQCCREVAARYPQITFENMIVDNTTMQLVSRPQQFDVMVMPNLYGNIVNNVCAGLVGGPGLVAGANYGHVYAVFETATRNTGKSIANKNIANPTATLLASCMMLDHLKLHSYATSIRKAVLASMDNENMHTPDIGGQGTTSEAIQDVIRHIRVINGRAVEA
# Chain of OGDHL (Q9ULD0 whole entry): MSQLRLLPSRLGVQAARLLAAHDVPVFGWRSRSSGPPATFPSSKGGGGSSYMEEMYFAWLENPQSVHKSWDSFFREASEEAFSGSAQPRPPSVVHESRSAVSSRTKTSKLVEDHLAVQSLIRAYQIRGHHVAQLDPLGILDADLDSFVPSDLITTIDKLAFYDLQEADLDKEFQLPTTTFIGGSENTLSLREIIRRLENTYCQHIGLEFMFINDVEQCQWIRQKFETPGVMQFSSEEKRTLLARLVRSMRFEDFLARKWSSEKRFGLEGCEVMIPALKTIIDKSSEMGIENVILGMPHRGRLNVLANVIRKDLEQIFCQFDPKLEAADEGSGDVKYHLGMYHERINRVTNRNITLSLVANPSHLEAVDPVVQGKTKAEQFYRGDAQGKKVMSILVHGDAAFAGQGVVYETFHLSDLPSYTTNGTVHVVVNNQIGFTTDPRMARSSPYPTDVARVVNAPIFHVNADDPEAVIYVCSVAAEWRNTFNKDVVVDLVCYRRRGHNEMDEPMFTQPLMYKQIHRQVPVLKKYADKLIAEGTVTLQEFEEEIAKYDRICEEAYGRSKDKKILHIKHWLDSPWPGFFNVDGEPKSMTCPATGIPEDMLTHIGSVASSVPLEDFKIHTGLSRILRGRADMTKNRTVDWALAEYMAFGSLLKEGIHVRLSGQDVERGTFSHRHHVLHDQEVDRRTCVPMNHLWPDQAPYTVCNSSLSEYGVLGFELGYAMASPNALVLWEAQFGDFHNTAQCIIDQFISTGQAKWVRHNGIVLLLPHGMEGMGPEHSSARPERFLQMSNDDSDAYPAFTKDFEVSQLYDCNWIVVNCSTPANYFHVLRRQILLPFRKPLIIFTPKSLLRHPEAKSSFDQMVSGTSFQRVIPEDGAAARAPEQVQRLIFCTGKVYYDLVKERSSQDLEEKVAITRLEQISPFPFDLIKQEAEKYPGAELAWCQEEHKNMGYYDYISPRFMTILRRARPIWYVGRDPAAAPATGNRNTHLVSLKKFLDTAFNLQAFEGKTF
# Chain of BCL2, P10415 (P10415 whole entry): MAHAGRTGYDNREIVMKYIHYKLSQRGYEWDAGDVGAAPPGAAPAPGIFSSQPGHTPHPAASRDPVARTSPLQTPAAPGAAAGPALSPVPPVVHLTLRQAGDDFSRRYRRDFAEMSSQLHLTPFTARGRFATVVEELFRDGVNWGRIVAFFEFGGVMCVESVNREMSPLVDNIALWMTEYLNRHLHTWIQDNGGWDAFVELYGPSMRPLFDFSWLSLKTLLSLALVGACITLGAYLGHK
# Chain of NDUFV3, P56181 (P56181 whole entry): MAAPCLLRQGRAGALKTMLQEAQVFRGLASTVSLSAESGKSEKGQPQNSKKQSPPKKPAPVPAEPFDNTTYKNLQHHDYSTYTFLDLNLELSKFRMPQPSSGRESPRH
# Chain of ATP5PD, O75947 (O75947 whole entry): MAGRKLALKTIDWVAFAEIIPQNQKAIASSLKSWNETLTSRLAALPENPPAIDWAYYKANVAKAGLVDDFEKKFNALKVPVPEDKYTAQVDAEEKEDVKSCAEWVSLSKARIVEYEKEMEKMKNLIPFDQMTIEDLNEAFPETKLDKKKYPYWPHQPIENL
# Chain of RMND1 (Q9NWS8 whole entry): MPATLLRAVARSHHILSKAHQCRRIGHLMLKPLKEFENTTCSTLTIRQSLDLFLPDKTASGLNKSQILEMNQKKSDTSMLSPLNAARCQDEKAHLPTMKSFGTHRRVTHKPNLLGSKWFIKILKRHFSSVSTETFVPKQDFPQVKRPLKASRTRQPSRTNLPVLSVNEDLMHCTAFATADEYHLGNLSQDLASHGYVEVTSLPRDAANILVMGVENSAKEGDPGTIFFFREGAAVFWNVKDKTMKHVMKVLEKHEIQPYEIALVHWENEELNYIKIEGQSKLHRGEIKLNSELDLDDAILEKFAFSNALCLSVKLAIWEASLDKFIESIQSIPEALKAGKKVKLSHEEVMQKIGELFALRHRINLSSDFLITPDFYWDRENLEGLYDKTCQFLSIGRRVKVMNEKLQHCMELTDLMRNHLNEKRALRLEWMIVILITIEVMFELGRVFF
# Chain of COX5B, P10606 (P10606 whole entry): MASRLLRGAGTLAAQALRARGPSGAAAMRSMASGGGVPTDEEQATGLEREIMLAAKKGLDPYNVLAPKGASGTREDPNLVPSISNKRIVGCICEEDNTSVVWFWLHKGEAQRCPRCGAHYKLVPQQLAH
# Chain of COX7C (P15954 whole entry): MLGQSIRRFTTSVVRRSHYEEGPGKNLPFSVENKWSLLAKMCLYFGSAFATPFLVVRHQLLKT
# Chain of ATP5PF (P18859 whole entry): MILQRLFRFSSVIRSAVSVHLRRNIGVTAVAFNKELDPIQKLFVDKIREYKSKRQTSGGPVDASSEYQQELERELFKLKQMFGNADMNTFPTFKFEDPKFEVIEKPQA
substance,measurement,setting,value
"SNAP29, O95721",cross-linked residues,SDHA,K124 - K517
"ATP5PD, O75947",cross-linked residues,ATP5PF,K63 - K79
"ACADM, P11310",cross-linked residues,GUF1,K144 - K664
"DHX30, Q7L2E3",cross-linked residues,COQ3,K303 - K196
"ACACB, O00763",cross-linked residues,TUFM,K1705 - K259
"VDAC1, P21796",cross-linked residues,OGDH,K61 - K999
"BPHL, Q86WA6",cross-linked residues,SLC25A19,V2 - V2
"HADHA, P40939",cross-linked residues,ALDH3A2,K254 - M1
"ATP5F1D, P30049",cross-linked residues,SPRYD4,K136 - K33
"PHB1, P35232",cross-linked residues,PHB2,K202 - K216
"ALDH4A1, P30038",cross-linked residues,NOCT,K93 - M1
"COX5B, P10606",cross-linked residues,PRDX6,K57 - K63
"MACROD1, Q9BQ69",cross-linked residues,SIRT3,K99 - K399
"GUF1, Q8N442",cross-linked residues,APOO,K351 - K27
"TOMM20, Q15388",cross-linked residues,MTRF1L,K56 - K74
"NDUFV3, P56181",cross-linked residues,PDSS1,M1 - K91
"BCKDHB, P21953",cross-linked residues,RMND1,K381 - K145
"PMPCB, O75439",cross-linked residues,PMPCA,K148 - K64
"HSPD1, P10809",cross-linked residues,ACACA,K58 - K2167
same,cross-linked residues,COX7C,K58 - K34
same,cross-linked residues,HSDL2,K418 - K304
same,cross-linked residues,IDH3G,K31 - K214
"PDHA1, P08559",cross-linked residues,OGDHL,K40 - K525
"ACSM4, P0C7M7",cross-linked residues,TBRG4,K542 - K576
"BCL2, P10415",cross-linked residues,HADHA,M1 - K254
"VDAC2, P45880",cross-linked residues,SAMM50,K74 - G2
"NDUFC1, O43677",cross-linked residues,ADCK1,K28 - K325
